High-throughput results deposited in PubChem by several laboratories.
NR2F2 inh – inhibitors of human COUP-TFII (NR2F2); P24468; HEK293T NGFI-A luciferase reporter, luminescence; inhibition, % at 8.6 µM; 370,000 compounds, 0.7% hits; AID 686940;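 active = inhibition above a per-plate cutoff, mean inhibition of test wells between control levels plus 3 SD, cut at about 38% in these data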;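 note: cells cotransfected with COUP-TFII expression vector driving the NGFI-A reporter; 0% = median of COUP-TF2 test wells and 100% = reporter-only cells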
Target sequence (P24468 whole entry, looked up): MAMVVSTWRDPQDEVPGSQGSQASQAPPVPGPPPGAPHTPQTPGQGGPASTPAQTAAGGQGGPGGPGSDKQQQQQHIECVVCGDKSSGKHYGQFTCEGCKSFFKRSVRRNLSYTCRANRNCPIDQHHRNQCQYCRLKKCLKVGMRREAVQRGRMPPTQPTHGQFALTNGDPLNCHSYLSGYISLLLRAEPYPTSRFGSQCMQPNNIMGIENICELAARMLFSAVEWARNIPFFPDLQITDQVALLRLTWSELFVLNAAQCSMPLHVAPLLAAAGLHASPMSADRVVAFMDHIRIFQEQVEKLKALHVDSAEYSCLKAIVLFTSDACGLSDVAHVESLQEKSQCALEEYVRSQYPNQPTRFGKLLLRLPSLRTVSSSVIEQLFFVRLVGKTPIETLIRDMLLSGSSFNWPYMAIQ
Gli-Sufu antag – blocks Gli-Sufu signaling in a luciferase reporter; Sufu-KO-LIGHT fibroblasts, Gli luciferase reporter luminescence; inhibition, % at 5 µM; 340,000 compounds, 0.74% hits; AID 588413;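 active = inhibition above about 55%, limit read from the data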;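 note: 0% = DMSO-treated cells and 100% = wells with medium but no cells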
GalR3 antagonist – blocks the human galanin receptor 3; HEK293 GalR3-CNG cAMP membrane potential fluorescence; galR3 body fused to GalR1 C-terminus; 360,000 compounds, 0.44% hits; inhibition, % at 3 µM; O60755;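 active = inhibition above the screen-wide average plus 3 SD, cut at about 13% in these data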;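 note: forskolin and galanin both at EC90 stimulate the cells; cAMP rise reported by CNG channel membrane potential dye signal; 0% = forskolin plus galanin with DMSO and 100% = forskolin alone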
Target sequence (O60755 1-299 limits assumed): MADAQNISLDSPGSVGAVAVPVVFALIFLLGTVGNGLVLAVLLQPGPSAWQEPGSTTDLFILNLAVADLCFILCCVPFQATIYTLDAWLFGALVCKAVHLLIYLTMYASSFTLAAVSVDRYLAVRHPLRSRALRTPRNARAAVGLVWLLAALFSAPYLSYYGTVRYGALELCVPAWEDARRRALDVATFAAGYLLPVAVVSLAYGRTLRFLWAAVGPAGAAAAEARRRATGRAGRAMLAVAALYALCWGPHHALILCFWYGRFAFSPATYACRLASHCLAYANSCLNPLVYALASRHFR
Env fusion inh – HIV envelope-mediated fusion inhibition; HeLa-JRFL Env/CEM21 cell fusion, luciferase; inhibition, % at 12.3 µM; 360,000 compounds, 1.1% hits; AID 651610;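 active = mean replicate inhibition score of at least 50 and every replicate individually at or above 50; inconclusive = only one of the two criteria met; inactive = mean below 50 and not all replicates reaching 50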;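 note: 0% = plate neutral controls and 100% = maraviroc near 300 nM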
aDG glyco act – alpha-DG glycosylation activation; activation, % at 10 µM; AID 624168; Pro5-aDG cells, alpha-DG glycosylation AlphaScreen (IIH6); 0% Pro5, 100% B10-LARGE cell signal; 360,000 compounds, 0.22% hits;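 active = activation of at least 8% versus controls, or a plate z-score of at least 8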;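 note: Pro5 are CHO cells carrying HIG-tagged alpha-DG that lacks glycosylation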
Gli-Sufu confirm – Gli-SUFU antagonism confirmation, single concentration. Sufu-KO-LIGHT cells, Gli luciferase reporter, luminescence. shares compounds with Gli-Sufu antag. AID 602428. 2,500 compounds, 40% hits. inhibition, % at 5 µM;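 active = mean inhibition at 5 µM reaching about 45%, limit read from the data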;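 note: plate controls were DMSO-treated cells for no effect and wells lacking cells for full effect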
SufuKO cytotox – counter-screen for Gli-SUFU antagonists: cytotoxicity; shares compounds with Gli-Sufu antag; Sufu-KO-LIGHT cells cytotoxicity, ATP luminescence; cytotoxicity, % at 5 µM; 2,500 compounds, 32% hits;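 active = mean cytotoxicity at 5 µM above about 25%, limit read from the data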;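 note: cells exposed to compound overnight for roughly 16 to 18 hours; plate controls were DMSO wells with cells for no effect and medium without cells for full effect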
Wnt3a cs – Wnt3a reporter inhibition counter-screen; shares compounds with Gli-Sufu antag; Wnt-LIGHT cells, Wnt3a-driven luciferase reporter, luminescence; inhibition, % at 6.25 µM; 2,500 compounds, 20% hits; AID 651995;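 active = mean inhibition above about 25%, limit read from the data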
aDG conf – alpha-DG glycosylation activation, confirmation; shares compounds with aDG glyco act; Pro5-aDG cells, IIH6 AlphaLISA; scaled to LARGE-overexpressing B10 cells as 100%; activation, % at 10 µM (by protocol); 600 compounds, 17% hits; AID 651671;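 active = activation of at least 7% in one or more replicates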;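 note: cells exposed to compound for two days before detection; 0% = DMSO-treated Pro5 cells and 100% = DMSO-treated B10-LARGE cells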
GalR3 conf – GalR3 (human) antagonism, confirmation. shares compounds with GalR3 antagonist. HEK293 GalR3 CNG cAMP biosensor, membrane potential fluorescence; galR3 fused to GalR1 carboxy tail; challenged with forskolin and galanin at EC90. inhibition, % at 3 µM. 1,600 compounds, 59% hits;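 active = inhibition above the primary screen's cutoff, the mean inhibition of all screened compounds plus 3 SD, cut at about 13% in these data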;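 note: 0% = forskolin plus galanin and 100% = forskolin alone with DMSO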
HEK-CNG parental – parental cell agonism counter-screen for GalR3 antagonists; shares compounds with GalR3 antagonist; HEK293-CNG parental cells, cAMP membrane potential fluorescence; normalised: DMSO wells 0%, forskolin wells 100%; activation, % at 3 µM; 1,600 compounds, 10% hits; AID 652268; in the data active = activation above about 1.3%
Gal4-VP16 ctr – inhibits VP16 reporter, flagging COUP-TFII antagonist hits; shares compounds with NR2F2 inh; HEK293 Gal4-VP16 luciferase reporter, luminescence; inhibition, % at 8.5 µM; 2,500 compounds, 25% hits; in the data active = inhibition above about 13%
COUP-TFII conf – confirmation of human COUP-TFII (NR2F2) inhibitors; 2,500 compounds, 45% hits; shares compounds with NR2F2 inh; HEK293 NGFI-A luciferase reporter, luminescence; inhibition, % at 8.5 µM;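 active = mean inhibition over three repeats above a set limit taken from the earlier primary screen, cut at about 38% in these data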;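 note: 100% = cells given the luciferase reporter alone without the COUP-TF2 vector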
* hit, by the source's call; ? = inconclusive; . = no result shown; [ ] = remark or other dose. A selection: hits, their analogues and other compounds. The true share with any hit is near 2.1%.

SMILES	NR2F2 inh	Gli-Sufu antag	GalR3 antagonist	Env fusion inh	aDG glyco act	Gli-Sufu confirm	SufuKO cytotox	Wnt3a cs	Gal4-VP16 ctr	COUP-TFII conf	others
Cc1ccc(S(=O)(=O)N2CCN(c3ncnc4sccc34)CC2)cc1	50*	63*	-4	.	2	58*	34*	22	6	37
COc1cc(C(=O)NC2CCCc3c2cnn3-c2ccccc2F)cc(OC)c1OC (configuration not stated)	46*	61*	-10	4	0	48*	34*	13	-9	19
Cc1nc2ccccc2c2oc(C(=O)N3CCN(C4CCCCC4)CC3)cc12	42*	55	0	14	0	46*	12	-15	-7	11
N=c1c2c(n(Cc3ccc(F)cc3)c3c1CCC3)CCCC2	39*	66*	-1	-10	0	69*	25	15	3	25
Cc1ccc(NCC(=O)Nc2cccc(S(=O)(=O)N(C)C)c2)cc1S(=O)(=O)N1CCCCCC1	49*	51	-1	45	1	41	25	-7	12	32
CC(C)C(=O)NCCc1nc(-c2ccccc2)no1	-1	-5	.	-15	0	.	.	.	.	.	GalR3 conf=1;HEK-CNG parental=0
N=c1c2c(n(Cc3cccc(Cl)c3)c3c1CCC3)CCCC2	65*	81*	0	.	0	83*	35*	36*	13*	47*
Cc1ccc(Cn2c(N3CCN(CCO)CC3)nc3c2c(=O)n(C)c(=O)n3C)cc1	8	51	-9	1	0	15	8	-6	.	.
COc1ccc(NS(=O)(=O)c2ccc(N3CCCCC3)c(N)c2)cc1	56*	58*	82*	.	5	73*	27*	16	-5	43*	GalR3 conf=105*;HEK-CNG parental=-1
O=C(N[C@H]1CC[C@@H](CCNC(=O)C2CCC2)O[C@H]1CO)c1ccncc1	.	.	.	4[16.7 µM]	.	.	.	.	.	.
Cc1cc(C(=O)Nc2cccc3c2O[C@@H](CN(C)S(=O)(=O)c2ccc(F)cc2)[C@H](C)CN([C@@H](C)CO)C3=O)n(C)n1	.	.	.	-24[16.7 µM]	.	.	.	.	.	.
COc1ccc(NS(=O)(=O)c2ccc(OC)c(N(C)S(=O)(=O)c3ccc(Cl)cc3)c2)cc1	57*	74*	25*	.	1	43	39*	-35	-7	21	GalR3 conf=62*;HEK-CNG parental=0
Cc1ccc(S(=O)(=O)N2CCC(=O)N(CCOCc3ccc(C(F)(F)F)cc3)CC2)cc1	51*	52	9	69*	4	30	13	-29	0	38*
COC(=O)c1ccc(NC(=O)C(=O)c2cccn2C)cc1	-29	-101	.	-79	0	.	.	.	.	.	GalR3 conf=0;HEK-CNG parental=0
O=C(CCc1nc2ccccc2[nH]c1=O)OCC(=O)c1ccc(Cl)cc1	0	-1	-11	.	0	.	.	.	.	.
Cc1cc(C)nc(/N=C(\N)Nc2ccc(-c3ccccc3)cc2)n1	56*	67*	-7	-5	1	37	18	-95	4	35
C=CCn1c(O)c(N=NC(=S)Nc2ccccc2F)c2cc(S(=O)(=O)N3CCOCC3)ccc21	49*	64*	-2	41	-1	56*	29*	-23	-2	28
O=C(Cn1cc(C(F)(F)F)ccc1=O)N/N=C/c1ccc(Cl)c(Cl)c1	10	50	-4	6	0	17	8	-49	.	.
CCCCN(C(C)=O)c1ccc2c(c1)C1CC2CCN1C(=O)OCc1ccccc1 (configuration not stated)	55*	56*	-10	63*	1	64*	31*	3	1	39*
CCC[N+]1(CC#CCC(c2ccccc2)c2ccccc2)CCCCC1	52*	84*	-8	74*	0	88*	49*	36*	11	31
Cc1ccc(NC(=O)C2CCN(S(=O)(=O)c3c(C)noc3/C=C/N(C)C)CC2)cc1	7	-9	1	27	0	.	.	.	.	.
CCN(CC)S(=O)(=O)c1cc(NC(=O)CNc2cccc(S(=O)(=O)N3CCOCC3)c2)ccc1C	56*	95*	93*	.	0	46*	36*	10	8	54*	GalR3 conf=116*;HEK-CNG parental=-1
CCCCOC(=O)c1[nH]c2c(c1C)C(=O)CC(c1cc(OC)c(OC)c(OC)c1)C2 (configuration not stated)	71*	52	0	64*	2	60*	24	12	12	63*
S=c1[nH]nc(-c2cc(-c3ccsc3)n[nH]2)n1-c1cccc2ccccc12	3	-3	4	2	0	.	.	.	.	.
C[C@@H]1CN([C@H](C)CO)C(=O)c2ccccc2-c2ccccc2CO[C@H]1CN(C)C(=O)[C@@H](Cc1ccccc1)N(C)C	.	.	.	-15[16.7 µM]	.	.	.	.	.	.
O=C(Nc1ccncc1)c1ccc(-c2ccccc2)cc1	62*	58*	.	6	9.1*	55*	23	-84	-87	33	aDG conf=2;GalR3 conf=56*;HEK-CNG parental=-1
CC(C)NC(=O)N(C)C[C@@H]1Oc2ncc(C#CCc3ccccc3)cc2C(=O)N([C@H](C)CO)C[C@H]1C	.	.	.	7[16.7 µM]	.	.	.	.	.	.
CCNc1nc2c(c(=O)n(C)c(=O)n2C)n1Cc1ccc(Cl)cc1	53*	71*	22*	60*	1	61*	31*	40*	6	36	GalR3 conf=71*;HEK-CNG parental=0
CCCCOCCCNc1ncnc2c1[nH]c1ccccc12	66*	81*	-6	88*	6	82*	27*	17	14*	63*
Cc1[nH]c(SCC(=O)Nc2cc(C(N)=O)cc(C(N)=O)c2)nc1Cc1ccccc1	-13	0	-3	3	0	.	.	.	.	.
